Test results from PubChem BioAssay (NCATS).
Results filed as inconclusive are left out. Calls of active or inactive are those of the source. Calls follow the shape of the dose curve; as a rule, active = well fitted inhibition curve with a large enough effect; inconclusive = small, poorly fitted or top-dose-only effect; inactive = no such curve, though single readings can be large or run the other way.

Target: Rap guanine nucleotide exchange factor 3 (Homo sapiens) (UniProt O95398)
Experiment: Confirmatory qHTS for antagonist of cAMP-regulated guanine nucleotide exchange factor 3 (EPAC1) (AID 1645880); also: nearly all actives have a fitted effect of over 55% in size;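 as to activity, negative = inhibition: plate controls were DMSO only for no effect and full effect of the ATA control for full effect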
Settings: EPAC1 Rap1B-BODIPY-GDP exchange, fluorescence; activity, negative = inhibition: at 115 µM (top of the series)
Summary of the method: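 Nucleotide exchange uses 100 nM EPAC1, 250 nM RAP1B-BODIPY-GDP and 50 uM GDP, with compounds in a concentration-titration series. After 5 min at room temperature, fluorescence (480 nm ex/540 nm em) is read every 5 min for 30 min. Data are normalized to control ATA and DMSO.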
Potency is read from the fitted curve at half-maximal effect.

Sequence of Rap guanine nucleotide exchange factor 3 (Homo sapiens) (O95398 whole entry, looked up): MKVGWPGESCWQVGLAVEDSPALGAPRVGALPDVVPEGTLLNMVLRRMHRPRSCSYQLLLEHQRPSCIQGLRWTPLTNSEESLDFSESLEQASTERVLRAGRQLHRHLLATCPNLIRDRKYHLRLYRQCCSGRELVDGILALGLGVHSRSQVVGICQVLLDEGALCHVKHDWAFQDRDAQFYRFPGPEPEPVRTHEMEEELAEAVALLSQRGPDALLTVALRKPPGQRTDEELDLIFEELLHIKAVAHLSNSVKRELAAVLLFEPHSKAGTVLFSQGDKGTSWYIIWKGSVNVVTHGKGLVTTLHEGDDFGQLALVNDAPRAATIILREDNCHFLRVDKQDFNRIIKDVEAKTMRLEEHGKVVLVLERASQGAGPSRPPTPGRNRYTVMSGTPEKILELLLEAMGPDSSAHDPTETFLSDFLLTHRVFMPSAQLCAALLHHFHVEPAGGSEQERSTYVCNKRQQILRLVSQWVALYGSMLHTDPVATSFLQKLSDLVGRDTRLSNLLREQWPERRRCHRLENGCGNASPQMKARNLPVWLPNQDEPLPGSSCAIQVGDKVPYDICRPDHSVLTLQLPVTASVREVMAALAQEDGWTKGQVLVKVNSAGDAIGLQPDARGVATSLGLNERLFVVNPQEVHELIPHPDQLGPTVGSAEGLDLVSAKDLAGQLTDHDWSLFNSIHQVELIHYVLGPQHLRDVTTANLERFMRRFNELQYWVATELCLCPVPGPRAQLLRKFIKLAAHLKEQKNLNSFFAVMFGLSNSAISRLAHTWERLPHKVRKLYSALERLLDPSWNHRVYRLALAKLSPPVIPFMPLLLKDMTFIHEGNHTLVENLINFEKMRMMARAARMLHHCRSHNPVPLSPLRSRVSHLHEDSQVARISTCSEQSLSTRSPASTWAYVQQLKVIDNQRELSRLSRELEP

activity, negative = inhibition, inactive:
Cc1[nH]c2ccccc2c1C(c1ccccc1)c1ccc(Cl)s1 (centres undefined) -24.6%
COc1ccc2oc(C)c(C(=O)c3ccccc3)c2c1 13.2%
COc1ccc(N=Cc2c(O)n(-c3cccc(C)n3)c(=O)c3ccccc23)c(OC)c1 141%
O=C(Cn1c(=O)n(-c2ccccc2)c(=O)c2c3c(sc21)CCC3)c1ccc(Br)cc1 16.6%
CCc1cccc(CC)c1N1C(=O)C2=C(SCCCS2)C1=O -10.5%
COc1ccc(Cl)cc1NC(=O)CN(C)C(C)C(=O)NC(=O)NC1CCCCC1 (centres undefined) -26.3%
CCN(CC)c1ccc2cc(-c3nc(-c4ccccc4)no3)c(=O)oc2c1 347%
Cc1ccccc1-n1c(O)c(/C=C/C=Nc2ccccc2)c(=O)[nH]c1=O 84.2%
COc1ccccc1CNc1cc(C)nc2nc(-c3ccc(C)cc3)nn12 -14.4%
Cc1cccc(-n2c(N)c(-c3nc4ccccc4n3C)c3nc4ccccc4nc32)c1 -20.8%
O=C(OCCN1C(=O)c2cccc3c(N4CCOCC4)ccc(c23)C1=O)c1ccccc1Cl 87.7%
O=C(N=c1ccn(-c2nc3ccccc3nc2NS(=O)(=O)c2ccccc2)cc1)c1ccccc1Cl -3.81%
COc1ccc(CN(C)C(=O)CC(c2ccccc2)c2ccccc2)cc1 -26.2%
CCOc1ccccc1NC(=O)CSc1nccn1-c1cccc(C)c1 -34.1%
CN1/C(=C/C=C(C#N)C#N)C(C)(C)c2ccccc21 384%
COc1cc(/C=C(\C#N)c2nc3ccccc3o2)ccc1O -3.14%
CCN(CC)C(=O)c1ccc(/C=C/c2c[nH]c3ccccc23)[n+](C)c1 16.7%
Cc1ccc(N2C(=O)c3cccc4c(N)ccc(c34)C2=O)c2cccnc12 76%
N#C/C(=C\c1ccc(N2CCOCC2)o1)c1nc2ccccc2[nH]1 49.5%
O=C(O)c1cccc(-c2ccc(/C=c3/sc4nc5ccccc5n4c3=O)o2)c1 10.8%
COc1cc(C2CC(=O)Oc3cc(C)cc(C)c32)cc(OC)c1OC (centres undefined) -22.1%
COC(=O)c1c(SC)nc2ccccc2c1OCc1ccc(C)cc1C -16.9%
O=c1oc2cc(O)ccc2cc1-c1nc2c(s1)CCc1ccccc1-2 167%
COc1ccccc1C(=O)NNC(=O)CCCN1C(=O)/C(=C/c2cccs2)SC1=S -4.78%
Cc1ccc(-c2csc3ncnc(Nc4ccc(C(=O)O)cc4)c23)cc1 -77.3%
CN(Cc1cccs1)c1nc(-c2cccnc2)nc2ccccc12 -14%
COc1ccc(N=Cc2sc(O)c3ccccc23)cc1 18.8%
O=C(N/N=C/c1cccnc1)c1cc(-c2ccccc2OCc2ccccc2)n[nH]1 17.6%
CC(C)n1cc(/C=C/c2cc[n+](C)cc2)c2ccccc21 70.6%
Cc1ccc2[nH]cc(/C=C/c3cc[n+](C)cc3)c2c1 59.8%
Cc1cccc(-c2nc3nc(C)cc(NCc4ccccc4Cl)n3n2)c1 16%
CCOC(=O)N1CCc2c(sc3c2c(=O)n(-c2ccc(F)cc2)c(=O)n3CC(=O)c2ccc(Cl)cc2)C1 -5.37%
CCOc1cc(/C=C2\CCCc3c2nc2ccccc2c3C(=O)O)ccc1OC 63.9%
NC(=O)c1c(NC(=O)c2ccccc2)sc2c1CCN(Cc1ccccc1)C2 36%
CN(C)c1ccc(/C=C2\SC(=S)N(Nc3ncc(C(F)(F)F)cc3Cl)C2=O)cc1 64.4%

Potency, active:
O=C(N/N=C/c1cc(Cl)cc([N+](=O)[O-])c1O)NC12CC3CC(CC(C3)C1)C2 10.7 µM
CCOC(=O)c1sc2nc3c(SCC(=O)O)cc(C(=O)c4cc(F)ccc4O)cn3c(=O)c2c1C 9.53 µM
COc1ccc(O)c(C(=O)c2cc(SCC(=O)O)c3nc4sc5c(c4c(=O)n3c2)CCCC5)c1 23.9 µM
COc1ccc(NC(=O)/C(C#N)=C\c2ccc(OCc3ccc(C(=O)O)cc3)c(OC)c2)cc1 67.5 µM
